# Values joined by “and” are separate entries in the source; they are usually repeats but may differ in a detail not shown here. Identical values can stand only once. Records with an inconclusive call do not appear. Where a call stands in place of a potency, no number is given. Some structures have more than one record in an assay (separate samples or runs), and their calls can disagree. Active and inactive are the calls of the source. The call rests on the fitted dose curve.
# System: not listed separately
# Experiment: Nuclear factor erythroid 2-related factor 2/antioxidant responsive element (Nrf2/ARE) small molecule agonists: luciferase reporter gene qHTS assay in human keratinocytes (AID 1919969); further: potency means the concentration at half of the fitted maximal effect
# Conditions: KeratinoSens HaCaT ARE-luciferase, luminescence, 24 h; series mostly up to 92.4 µM
# Further: nearly all actives have a fitted effect of over 35% in size.
row,SMILES,Potency
1,CCN(CC)c1ccc2c(C)cc(=O)oc2c1,inactive
2,C/C=C/C(=O)C1=C(C)C=CCC1(C)C,inactive
3,CC(C)=CCC/C(C)=C/C#N,inactive
4,C1CSCCS1,inactive
5,CCCCCCCCS(=O)(=O)Cl,inactive
6,CC(C)c1ccc(C=O)cc1,inactive
7,OCCC(F)(F)C(F)(F)C(F)(F)C(F)(F)C(F)(F)C(F)(F)F,inactive
8,OC[C@H]1O[C@@H]2O[C@H]3[C@H](O)[C@@H](O)[C@@H](O[C@H]4[C@H](O)[C@@H](O)[C@@H](O[C@H]5[C@H](O)[C@@H](O)[C@@H](O[C@H]6[C@H](O)[C@@H](O)[C@@H](O[C@H]7[C@H](O)[C@@H](O)[C@@H](O[C@H]8[C@H](O)[C@@H](O)[C@@H](O[C@H]1[C@H](O)[C@H]2O)O[C@@H]8CO)O[C@@H]7CO)O[C@@H]6CO)O[C@@H]5CO)O[C@@H]4CO)O[C@@H]3CO,inactive
9,NC(=O)c1ccccc1Cl,inactive
10,CC(=O)[C@H]1CC[C@H]2[C@@H]3CCC4=CC(=O)CC[C@]4(C)[C@H]3CC[C@]12C,inactive
11,NC(=O)CCCCC(N)=O,inactive
12,Nc1ccc(N)c(Cl)c1,54.4 µM (active) and 27.3 µM (active)
13,CS(=O)(=O)O,inactive
14,O=C(O)c1ccccc1OP(=O)(O)O,inactive
15,CCOC(=O)C(C)Oc1ccc(Oc2cnc3cc(Cl)ccc3n2)cc1 (stereo unspecified),inactive
16,CCOC(=O)CN1CCCC1=O,inactive
17,COS(C)(=O)=O,inactive
18,CC(=O)O[C@H]1C[C@@H]2CC[C@@]1(C)C2(C)C,inactive
19,O=C(O)c1cc(=O)c2c(OCC(O)COc3cccc4oc(C(=O)O)cc(=O)c34)cccc2o1,inactive
20,CC(=O)CC(C)(C)C1CCCCC1,inactive
21,CC(C)CCCCCCc1ccc(O)cc1,2.48 µM (active) and inactive
22,CN(C)C(=O)Oc1ccc[n+](C)c1,inactive
23,O=c1[nH]c(=O)c2cn[nH]c2[nH]1,inactive
24,CN(CC1(C)CCCO1)S(=O)(=O)c1ccc(Cl)c(S(N)(=O)=O)c1 (stereo unspecified),inactive
25,CC(C)(Oc1ccc(CCNC(=O)c2ccc(Cl)cc2)cc1)C(=O)O,inactive

# Biological target: Gonadotropin-releasing hormone receptor (Homo sapiens) (UniProt P30968)
# Experiment: Human gonadotropin-releasing hormone receptor (GnRHR) small molecule agonists, calcium flux assay in GnRHR-HEK293 cells (AID 1920063)
# Conditions: calcium flux fluorescence, agonist mode; series mostly up to 57.6 µM
# Method in brief: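 HEK293 cells stably expressing human GnRHR were plated 18 h at 37 °C, loaded with calcium dye 1 h at 37 °C, then given compound in agonist mode; fluorescence (Ex/Em 480/540) read kinetically for 3 min at 1 s intervals.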
# Gonadotropin-releasing hormone receptor (Homo sapiens), sequence (P30968 whole entry, looked up): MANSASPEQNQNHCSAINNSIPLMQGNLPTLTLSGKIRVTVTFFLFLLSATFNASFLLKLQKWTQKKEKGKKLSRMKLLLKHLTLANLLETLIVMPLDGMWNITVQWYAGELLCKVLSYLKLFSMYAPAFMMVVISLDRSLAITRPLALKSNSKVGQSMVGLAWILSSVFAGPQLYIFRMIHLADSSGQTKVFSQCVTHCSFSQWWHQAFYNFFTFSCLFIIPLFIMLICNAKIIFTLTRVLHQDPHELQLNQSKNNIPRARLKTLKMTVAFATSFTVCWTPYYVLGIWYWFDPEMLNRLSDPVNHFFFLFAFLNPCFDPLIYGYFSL
row,SMILES,Potency
1,CCN(CC)c1ccc2c(C)cc(=O)oc2c1,inactive
2,CC(C)=CCC/C(C)=C/C#N,inactive
3,CCCCCCCCS(=O)(=O)Cl,inactive
4,O=C1CC2CC1C1CCCC21 (stereo unspecified),inactive
5,NNc1nncc2ccccc12,inactive
6,Cc1ccc2oc(=O)ccc2c1,inactive
7,OCc1ccccc1,inactive
8,CC1(C)C(C=C(Cl)Cl)C1C(=O)OCc1cccc(Oc2ccccc2)c1 (stereo unspecified),inactive
9,CCCCC(CC)COCC1CO1 (stereo unspecified),inactive
10,CC(C)NCC(O)COc1cccc2ccccc12 (stereo unspecified),inactive
11,CC(C)c1ccc(C=O)cc1,inactive
12,OCCC(F)(F)C(F)(F)C(F)(F)C(F)(F)C(F)(F)C(F)(F)F,inactive
13,COCCCOc1ccnc(CS(=O)c2nc3ccccc3[nH]2)c1C (stereo unspecified),inactive
14,OC[C@H]1O[C@@H]2O[C@H]3[C@H](O)[C@@H](O)[C@@H](O[C@H]4[C@H](O)[C@@H](O)[C@@H](O[C@H]5[C@H](O)[C@@H](O)[C@@H](O[C@H]6[C@H](O)[C@@H](O)[C@@H](O[C@H]7[C@H](O)[C@@H](O)[C@@H](O[C@H]8[C@H](O)[C@@H](O)[C@@H](O[C@H]1[C@H](O)[C@H]2O)O[C@@H]8CO)O[C@@H]7CO)O[C@@H]6CO)O[C@@H]5CO)O[C@@H]4CO)O[C@@H]3CO,inactive
15,NC(=O)c1ccccc1Cl,inactive
16,CC(C)(C)NC(N)=O,inactive

row,SMILES,Potency
1,CC(=O)[C@H]1CC[C@H]2[C@@H]3CCC4=CC(=O)CC[C@]4(C)[C@H]3CC[C@]12C,inactive
2,NC(=O)CCCCC(N)=O,inactive
3,CS(=O)(=O)O,inactive
4,CCCCCCCCOCCC#N,inactive
5,O=C(O)c1ccccc1OP(=O)(O)O,inactive
6,CCOC(=O)C(C)Oc1ccc(Oc2cnc3cc(Cl)ccc3n2)cc1 (stereo unspecified),inactive
7,CCOC(=O)CN1CCCC1=O,inactive
8,COS(C)(=O)=O,inactive
9,CC(=O)O[C@H]1C[C@@H]2CC[C@@]1(C)C2(C)C,inactive
10,BrC1CCC(Br)C(Br)CCC(Br)C(Br)CCC1Br (stereo unspecified),inactive
11,O=C(O)c1cc(=O)c2c(OCC(O)COc3cccc4oc(C(=O)O)cc(=O)c34)cccc2o1,inactive
12,CC(=O)CC(C)(C)C1CCCCC1,inactive
13,C=CC(=O)NC(C)C,inactive
14,O=S(=O)(O)c1cccc2ccccc12,inactive
15,CC(C)CCCCCCc1ccc(O)cc1,inactive

# Reference: PubChem BioAssay (Tox21)
